Data as given in PubChem BioAssay AID2462 (Broad Institute, 2010).
Screen size: about 330,000 compounds; about 220 (0.067%) were called active. This is one part of a sample in which actives are shown more often than they occur.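 How the source made its calls: active means over half of replicate activation scores above 10%, or exactly half above 10 with the replicate mean above 10; inconclusive means replicate mean below 10 yet half the replicates above 10; inactive means over half of replicates below 10.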

Experiment: inducers of caspase signal in A1-primed MEFs – cell-based, luminescence, HTS, A1 inhibitor project, primary screen (AID 2462)
Conditions: MEF A1-2A-BIM cells, Caspase-Glo 3/7 luminescence, 3 h; hits give high values; percent of clofoctol response, vehicle zero; concentration not given here

Caspase activation, inactive:
CN(C(=O)CSc1nnc(N)s1)c1c(N)n(Cc2ccccc2)c(=O)[nH]c1=O 0.167%
O=C1CCC(C(=O)N2CCCCO2)CN1Cc1cccc(C(F)(F)F)c1 (stereo not given) 0.28%
CCOc1ccc(NC(=O)c2ccc(CSc3nnnn3C)cc2)cc1 -1.46%
Cc1ccc(NC(=O)/C(=C/c2ccc([N+](=O)[O-])cc2)NC(=O)c2ccccc2)cc1 -0.427%
CCCS(=O)(=O)N1CCN=C1SCc1cccc(F)c1 -0.156%
CSc1ccc(/C=C2\NC(=O)NC2=O)cc1 -0.861%
COc1ccc(CCNc2cc(N3CCN(C(=O)c4ccccc4OC)CC3)ccc2[N+](=O)[O-])cc1OC -0.378%
Cc1ccc(N/N=C2\COC(C)(C)CC2=O)cc1 0.0616%
Cc1ccc(NC(=O)c2ccc(Oc3ncccn3)cc2)cc1 -1.4%
CC(C)CNC(=S)NNC(=O)c1ccccc1OC(F)F 1.35%
COC(=O)c1ccc(COc2ccc(/C=N/NC(=O)C(=O)Nc3ccc(OC)cc3)cc2OC)o1 0.365%
CCC(C)(C)c1ccc(OCC(=O)N(C)C)c(C(C)(C)CC)c1 -0.559%
CCOC(=O)c1cnc(-n2nc(C)cc2C)nc1NNc1cc(C)nc(-c2ccccc2)n1 -0.244%
CC(=O)C(C)n1cnc2scc(-c3ccc(C)cc3)c2c1=O (stereo not given) 0.409%
COc1cc(C(=O)NC2CCN(Cc3ccccc3)CC2)cc(Cl)c1OC(C)C -0.406%
CN(Cc1c(F)cccc1Cl)C(=O)CNC(=O)c1ccc2c(c1)OCO2 -0.444%
O=C1CCCc2nn(-c3ccccc3)nc21 -0.0976%
CCS(=O)(=O)c1cc([N+](=O)[O-])c(Sc2ccccc2N)s1 1.52%
C=CCC1(C#N)C(=S)NC(C)=C(C(=O)OCC)C1c1ccccc1 (stereo not given) 0.0109%
O=S(=O)(c1ccccc1)N(Cc1cccc(F)c1)c1ccccc1 0.447%
CC1CCCN(C(C(=O)Nc2ccc(C(C)C)cc2)c2ccc3c(c2)OCO3)C1 (stereo not given) -0.471%
O=C(O)CC1S/C(=N\N=C/c2ccccc2O)N(c2ccc(O)cc2)C1=O (stereo not given) 0.687%
O=S(=O)(Nc1ccc(-c2ccc(N3CCOCC3)nn2)cc1)c1cc(Cl)ccc1Cl 0.476%
C#CCOCCOCCOCCNc1nc(N2CCN(C(=O)[C@H](CCCN=C(N)N)n3cc(C(N)[C@@H](C)CC)nn3)CC2)nc(N2CCN(C(=O)[C@H](CO)n3cc([C@@H](N)C(C)C)nn3)CC2)n1 (stereo not given in full) 0.85%
CC[N+](C)(CC)CCC[n+]1c(-c2ccccc2)c2cc(N)ccc2c2ccc(N)cc21 2.85%
